From PMC7862700, “An all-to-all approach to the identification of sequence-specific readers for epigenetic DNA modifications on cytosine”

Assays:
Assay in all cases: DAPPL (digital affinity profiling via proximity ligation, sequencing); 10 mM Tris-HCl pH 7.5, 50 mM NaCl, 1 mM DTT, 4% glycerol, room temperature, 30 min; GST-TFs on glutathione beads, 16-mer random dsDNA library, 0.1% formaldehyde crosslink after washing; high values mean tight binding
[1] = biological target: T1, FLI1 (Homo sapiens, UniProt Q01543 1-452); details: protein: recombinant; tags: N-terminal GST; dsDNA, one strand shown
T1 sequence: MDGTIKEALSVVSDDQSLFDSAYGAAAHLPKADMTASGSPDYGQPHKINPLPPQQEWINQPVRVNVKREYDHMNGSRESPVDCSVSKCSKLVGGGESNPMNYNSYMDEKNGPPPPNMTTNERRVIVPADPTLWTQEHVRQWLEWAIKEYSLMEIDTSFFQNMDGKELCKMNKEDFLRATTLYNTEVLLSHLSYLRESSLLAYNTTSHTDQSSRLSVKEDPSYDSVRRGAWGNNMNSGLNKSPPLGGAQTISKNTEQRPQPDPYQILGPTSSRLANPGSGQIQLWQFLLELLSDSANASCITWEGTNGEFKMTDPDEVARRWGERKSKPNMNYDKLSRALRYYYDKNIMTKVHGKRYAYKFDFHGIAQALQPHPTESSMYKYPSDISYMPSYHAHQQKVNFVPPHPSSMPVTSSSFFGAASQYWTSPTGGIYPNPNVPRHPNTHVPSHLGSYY
Outline: (§1)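 Each value of binding signal is a hexamer's read frequency for a factor divided by the same hexamer's frequency in the tag-only sample. Barcoded, bead-captured GST fusions of human transcription factors made in yeast were pooled with that sample and incubated with 200 nmole of a random double-stranded 16-mer DNA library in Tris/NaCl/DTT/glycerol buffer at room temperature for 30 min. Washing, 0.1% formaldehyde crosslinking, proximity ligation, PCR and Illumina NextSeq500 sequencing followed.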

[2] = biological target: T2, ELK1 (Homo sapiens, UniProt P19419 1-428); details: protein: recombinant; tags: N-terminal GST; dsDNA, one strand shown
T2 sequence: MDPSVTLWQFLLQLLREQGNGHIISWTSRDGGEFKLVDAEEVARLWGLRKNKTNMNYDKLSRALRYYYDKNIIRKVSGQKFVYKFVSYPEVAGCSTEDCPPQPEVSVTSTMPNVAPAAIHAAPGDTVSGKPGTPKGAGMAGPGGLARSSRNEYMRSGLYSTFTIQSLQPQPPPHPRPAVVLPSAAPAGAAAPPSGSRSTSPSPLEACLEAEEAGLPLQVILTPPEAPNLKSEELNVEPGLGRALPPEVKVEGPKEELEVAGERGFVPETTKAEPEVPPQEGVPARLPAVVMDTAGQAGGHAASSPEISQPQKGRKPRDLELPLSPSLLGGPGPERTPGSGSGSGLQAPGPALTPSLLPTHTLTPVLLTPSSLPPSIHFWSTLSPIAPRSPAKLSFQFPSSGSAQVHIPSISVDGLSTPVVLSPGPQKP
Outline: as §1

[3] = biological target: T3, GABPA (Homo sapiens, UniProt Q06546 1-454); details: protein: recombinant; tags: N-terminal GST; dsDNA, one strand shown
T3 sequence: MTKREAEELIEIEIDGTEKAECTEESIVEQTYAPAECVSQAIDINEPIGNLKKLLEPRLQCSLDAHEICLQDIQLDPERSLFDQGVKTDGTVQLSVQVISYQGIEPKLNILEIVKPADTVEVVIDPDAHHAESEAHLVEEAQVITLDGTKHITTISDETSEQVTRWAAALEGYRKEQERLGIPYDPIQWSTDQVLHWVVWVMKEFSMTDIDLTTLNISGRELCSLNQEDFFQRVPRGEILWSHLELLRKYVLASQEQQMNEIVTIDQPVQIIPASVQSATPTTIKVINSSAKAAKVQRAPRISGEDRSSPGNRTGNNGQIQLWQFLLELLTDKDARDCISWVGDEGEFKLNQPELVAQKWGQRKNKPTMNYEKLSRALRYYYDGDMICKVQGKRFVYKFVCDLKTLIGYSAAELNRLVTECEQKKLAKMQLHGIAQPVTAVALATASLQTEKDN
Outline: as §1

[4] = biological target: T4, ERG (Homo sapiens, UniProt P11308 1-479); details: protein: recombinant; tags: N-terminal GST; dsDNA, one strand shown
T4 sequence: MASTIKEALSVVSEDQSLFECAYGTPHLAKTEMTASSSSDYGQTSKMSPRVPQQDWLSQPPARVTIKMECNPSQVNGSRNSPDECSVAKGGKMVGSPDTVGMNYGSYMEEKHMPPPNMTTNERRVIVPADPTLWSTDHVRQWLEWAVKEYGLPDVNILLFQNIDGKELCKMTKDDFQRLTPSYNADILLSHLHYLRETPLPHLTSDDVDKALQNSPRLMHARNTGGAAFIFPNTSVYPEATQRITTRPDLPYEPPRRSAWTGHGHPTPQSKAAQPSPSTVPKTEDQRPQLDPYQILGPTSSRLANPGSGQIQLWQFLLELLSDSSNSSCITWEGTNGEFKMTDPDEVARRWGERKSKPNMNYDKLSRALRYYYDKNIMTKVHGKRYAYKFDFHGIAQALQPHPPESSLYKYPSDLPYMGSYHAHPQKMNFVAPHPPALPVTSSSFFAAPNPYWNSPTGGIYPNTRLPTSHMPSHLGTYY
Outline: as §1

[5] = biological target: ELF1 (Homo sapiens, UniProt P32519 1-619); details: protein: recombinant; tags: N-terminal GST; dsDNA, one strand shown
Outline: as §1

[6] = biological target: T5, EHF (Homo sapiens, UniProt Q9NZC4 1-300); details: protein: recombinant; tags: N-terminal GST; dsDNA, one strand shown
T5 sequence: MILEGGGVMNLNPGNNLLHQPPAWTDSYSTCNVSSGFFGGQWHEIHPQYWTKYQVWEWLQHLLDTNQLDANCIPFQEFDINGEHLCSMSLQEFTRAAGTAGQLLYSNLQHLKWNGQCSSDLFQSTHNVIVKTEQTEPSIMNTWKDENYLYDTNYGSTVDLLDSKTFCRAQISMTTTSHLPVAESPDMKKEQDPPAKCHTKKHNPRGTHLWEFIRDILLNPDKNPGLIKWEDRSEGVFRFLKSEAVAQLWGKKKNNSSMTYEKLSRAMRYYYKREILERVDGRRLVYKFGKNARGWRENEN
Outline: as §1

[7] = biological target: SPI1 (Homo sapiens, UniProt P17947 1-270); details: protein: recombinant; tags: N-terminal GST; dsDNA, one strand shown
Outline: as §1

[8] = biological target: SPIB (Homo sapiens, UniProt Q01892 1-262); details: protein: recombinant; tags: N-terminal GST; dsDNA, one strand shown
Outline: as §1

[9] = biological target: T6, ELK3 (Homo sapiens, UniProt P41970 1-407); details: protein: recombinant; tags: N-terminal GST; dsDNA, one strand shown
T6 sequence: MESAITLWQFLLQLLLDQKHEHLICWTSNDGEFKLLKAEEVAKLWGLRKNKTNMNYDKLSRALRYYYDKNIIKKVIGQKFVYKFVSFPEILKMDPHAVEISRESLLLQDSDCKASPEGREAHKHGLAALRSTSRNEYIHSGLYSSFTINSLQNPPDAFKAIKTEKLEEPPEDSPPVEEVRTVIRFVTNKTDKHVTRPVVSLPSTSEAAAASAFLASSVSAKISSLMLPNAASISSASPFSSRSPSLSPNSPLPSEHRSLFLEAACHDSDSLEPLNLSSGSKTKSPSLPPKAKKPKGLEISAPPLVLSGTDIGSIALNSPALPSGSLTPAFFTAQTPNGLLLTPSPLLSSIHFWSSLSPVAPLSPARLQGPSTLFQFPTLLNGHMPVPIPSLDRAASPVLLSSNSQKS
Outline: as §1

[10] = biological target: T7, FEV (Homo sapiens, UniProt Q99581 1-238); details: protein: recombinant; tags: N-terminal GST; dsDNA, one strand shown
T7 sequence: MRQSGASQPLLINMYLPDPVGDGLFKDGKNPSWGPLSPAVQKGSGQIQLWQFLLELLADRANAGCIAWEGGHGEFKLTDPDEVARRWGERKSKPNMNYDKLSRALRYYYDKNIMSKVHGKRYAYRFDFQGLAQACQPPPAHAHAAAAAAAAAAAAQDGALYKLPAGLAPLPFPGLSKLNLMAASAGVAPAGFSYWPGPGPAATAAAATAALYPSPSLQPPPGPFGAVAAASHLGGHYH
Outline: as §1

[11] = biological target: ETV5 (Homo sapiens, UniProt P41161 1-510); details: protein: recombinant; tags: N-terminal GST; dsDNA, one strand shown
Outline: as §1

[12] = biological target: HSF1 (Homo sapiens, UniProt Q00613 1-529); details: protein: recombinant; tags: N-terminal GST; chain copies: 3; dsDNA, one strand shown
Outline: as §1

[13] = biological target: T8, SPIC (Homo sapiens, UniProt Q8N5J4 1-248); details: protein: recombinant; tags: N-terminal GST; dsDNA, one strand shown
T8 sequence: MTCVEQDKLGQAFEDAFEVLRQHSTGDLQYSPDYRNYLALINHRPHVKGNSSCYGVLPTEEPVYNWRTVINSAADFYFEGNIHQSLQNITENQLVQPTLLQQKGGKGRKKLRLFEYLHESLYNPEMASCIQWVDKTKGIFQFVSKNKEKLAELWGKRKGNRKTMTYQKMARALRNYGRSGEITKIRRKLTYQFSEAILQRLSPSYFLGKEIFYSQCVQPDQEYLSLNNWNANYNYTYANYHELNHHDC
Outline: as §1

[14] = biological target: ELF4 (Homo sapiens, UniProt Q99607 1-663); details: protein: recombinant; tags: N-terminal GST; dsDNA, one strand shown
Outline: as §1

[15] = biological target: T9, ELK4 (Homo sapiens, UniProt P28324-2 1-405); details: protein: recombinant; tags: N-terminal GST; dsDNA, one strand shown
T9 sequence: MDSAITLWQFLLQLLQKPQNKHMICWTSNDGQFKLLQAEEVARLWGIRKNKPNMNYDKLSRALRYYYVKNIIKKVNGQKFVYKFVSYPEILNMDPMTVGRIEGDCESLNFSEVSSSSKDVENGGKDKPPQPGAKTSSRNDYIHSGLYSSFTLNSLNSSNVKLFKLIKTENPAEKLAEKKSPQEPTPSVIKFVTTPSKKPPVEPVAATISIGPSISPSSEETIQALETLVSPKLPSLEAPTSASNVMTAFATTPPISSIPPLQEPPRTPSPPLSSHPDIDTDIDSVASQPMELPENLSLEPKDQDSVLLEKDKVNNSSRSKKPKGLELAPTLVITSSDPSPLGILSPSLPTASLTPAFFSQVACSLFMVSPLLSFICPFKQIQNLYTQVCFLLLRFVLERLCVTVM
Outline: as §1

[16] = biological target: T10, ETV2 (Homo sapiens, UniProt O00321 1-342); details: protein: recombinant; tags: N-terminal GST; dsDNA, one strand shown
T10 sequence: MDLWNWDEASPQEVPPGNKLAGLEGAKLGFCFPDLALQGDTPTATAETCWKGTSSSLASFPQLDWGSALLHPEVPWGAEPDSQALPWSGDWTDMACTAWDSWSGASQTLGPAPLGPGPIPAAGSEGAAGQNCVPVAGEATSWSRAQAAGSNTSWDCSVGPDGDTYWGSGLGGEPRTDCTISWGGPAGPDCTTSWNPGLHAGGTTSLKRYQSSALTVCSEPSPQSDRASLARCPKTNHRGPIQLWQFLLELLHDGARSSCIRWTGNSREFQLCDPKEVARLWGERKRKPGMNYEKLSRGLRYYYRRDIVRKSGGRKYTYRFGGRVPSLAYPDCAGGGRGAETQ
Outline: as §1

[17] = biological target: T11, ELF3 (Homo sapiens, UniProt P78545 1-371); details: protein: recombinant; tags: N-terminal GST; dsDNA, one strand shown
T11 sequence: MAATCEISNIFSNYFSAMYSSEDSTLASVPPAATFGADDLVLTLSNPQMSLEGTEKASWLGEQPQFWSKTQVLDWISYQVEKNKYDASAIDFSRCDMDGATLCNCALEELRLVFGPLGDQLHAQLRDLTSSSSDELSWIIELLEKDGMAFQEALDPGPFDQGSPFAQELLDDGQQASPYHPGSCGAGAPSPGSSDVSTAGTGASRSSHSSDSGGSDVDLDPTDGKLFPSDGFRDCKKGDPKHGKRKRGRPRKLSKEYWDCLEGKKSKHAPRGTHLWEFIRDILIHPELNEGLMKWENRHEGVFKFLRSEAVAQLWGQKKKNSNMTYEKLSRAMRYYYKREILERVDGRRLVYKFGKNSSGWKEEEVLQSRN
Outline: as §1

[18] = biological target: ETV1 (Homo sapiens, UniProt P50549 1-477); details: protein: recombinant; tags: N-terminal GST; dsDNA, one strand shown
Outline: as §1

Chain of ETV1 (P50549 whole entry): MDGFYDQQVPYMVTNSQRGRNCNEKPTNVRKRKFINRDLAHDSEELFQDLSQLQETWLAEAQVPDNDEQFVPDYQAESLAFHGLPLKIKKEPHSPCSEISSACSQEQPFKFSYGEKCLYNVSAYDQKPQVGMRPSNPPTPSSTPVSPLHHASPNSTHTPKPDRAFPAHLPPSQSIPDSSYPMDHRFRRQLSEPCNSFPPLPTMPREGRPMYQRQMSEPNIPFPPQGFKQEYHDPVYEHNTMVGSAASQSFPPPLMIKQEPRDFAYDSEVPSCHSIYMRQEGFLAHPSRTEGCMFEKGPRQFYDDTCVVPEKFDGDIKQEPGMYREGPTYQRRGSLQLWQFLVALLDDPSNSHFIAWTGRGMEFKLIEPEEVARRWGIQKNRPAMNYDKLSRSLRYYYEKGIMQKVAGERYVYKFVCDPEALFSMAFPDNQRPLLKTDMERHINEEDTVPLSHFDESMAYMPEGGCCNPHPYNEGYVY
Chain of ELF4 (Q99607 whole entry): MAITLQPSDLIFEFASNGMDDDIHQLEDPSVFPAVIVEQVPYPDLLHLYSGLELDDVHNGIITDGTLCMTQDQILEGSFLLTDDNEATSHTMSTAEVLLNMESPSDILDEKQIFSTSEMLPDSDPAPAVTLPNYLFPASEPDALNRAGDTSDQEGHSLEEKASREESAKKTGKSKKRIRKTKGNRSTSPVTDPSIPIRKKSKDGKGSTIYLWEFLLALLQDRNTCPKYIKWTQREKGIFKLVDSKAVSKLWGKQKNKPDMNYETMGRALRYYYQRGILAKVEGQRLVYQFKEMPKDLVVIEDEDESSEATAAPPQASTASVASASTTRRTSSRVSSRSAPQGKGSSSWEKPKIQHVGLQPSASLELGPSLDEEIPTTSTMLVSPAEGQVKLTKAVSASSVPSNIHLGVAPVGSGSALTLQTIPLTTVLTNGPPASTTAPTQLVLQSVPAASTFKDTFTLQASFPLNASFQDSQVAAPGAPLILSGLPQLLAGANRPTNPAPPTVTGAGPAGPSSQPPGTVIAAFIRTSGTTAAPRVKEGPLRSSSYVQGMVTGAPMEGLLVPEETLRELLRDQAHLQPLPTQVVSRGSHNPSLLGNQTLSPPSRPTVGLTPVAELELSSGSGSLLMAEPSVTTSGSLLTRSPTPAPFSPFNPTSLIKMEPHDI
Chain of SPIB (Q01892 whole entry): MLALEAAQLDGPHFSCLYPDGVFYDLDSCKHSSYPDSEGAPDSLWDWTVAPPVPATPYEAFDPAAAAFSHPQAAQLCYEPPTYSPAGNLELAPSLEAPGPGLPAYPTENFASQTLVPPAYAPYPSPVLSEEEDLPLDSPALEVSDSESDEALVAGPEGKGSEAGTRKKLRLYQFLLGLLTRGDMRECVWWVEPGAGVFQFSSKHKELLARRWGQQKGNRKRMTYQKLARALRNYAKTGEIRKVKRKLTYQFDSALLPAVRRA
Chain of HSF1 (Q00613 whole entry): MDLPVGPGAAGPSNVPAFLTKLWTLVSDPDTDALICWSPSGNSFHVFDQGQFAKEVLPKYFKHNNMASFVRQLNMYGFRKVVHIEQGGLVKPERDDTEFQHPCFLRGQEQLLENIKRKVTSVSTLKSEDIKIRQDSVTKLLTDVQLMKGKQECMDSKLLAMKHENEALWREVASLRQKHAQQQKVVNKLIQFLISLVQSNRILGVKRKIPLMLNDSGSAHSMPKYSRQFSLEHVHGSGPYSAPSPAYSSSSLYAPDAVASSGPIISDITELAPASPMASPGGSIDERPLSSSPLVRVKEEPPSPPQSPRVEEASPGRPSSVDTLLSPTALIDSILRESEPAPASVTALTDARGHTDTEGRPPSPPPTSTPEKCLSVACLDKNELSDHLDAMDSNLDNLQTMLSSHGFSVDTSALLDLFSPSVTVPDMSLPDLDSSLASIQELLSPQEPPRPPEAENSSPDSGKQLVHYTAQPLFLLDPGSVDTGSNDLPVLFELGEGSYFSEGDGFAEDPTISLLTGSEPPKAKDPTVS
Chain of ETV5 (P41161 whole entry): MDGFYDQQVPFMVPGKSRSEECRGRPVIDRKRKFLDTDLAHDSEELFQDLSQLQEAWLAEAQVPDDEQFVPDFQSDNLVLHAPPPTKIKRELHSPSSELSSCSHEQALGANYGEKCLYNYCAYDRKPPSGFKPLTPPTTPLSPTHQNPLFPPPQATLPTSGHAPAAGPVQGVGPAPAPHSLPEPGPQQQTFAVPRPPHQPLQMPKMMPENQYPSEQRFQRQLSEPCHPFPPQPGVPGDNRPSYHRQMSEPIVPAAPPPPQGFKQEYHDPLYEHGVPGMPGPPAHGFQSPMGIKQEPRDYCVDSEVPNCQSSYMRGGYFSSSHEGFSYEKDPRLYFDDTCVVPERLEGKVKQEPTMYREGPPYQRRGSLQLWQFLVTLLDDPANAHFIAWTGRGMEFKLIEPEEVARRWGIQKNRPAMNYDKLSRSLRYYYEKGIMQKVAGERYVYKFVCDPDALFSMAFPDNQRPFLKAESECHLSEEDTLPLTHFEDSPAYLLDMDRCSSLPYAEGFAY
Chain of ELF1 (P32519 whole entry): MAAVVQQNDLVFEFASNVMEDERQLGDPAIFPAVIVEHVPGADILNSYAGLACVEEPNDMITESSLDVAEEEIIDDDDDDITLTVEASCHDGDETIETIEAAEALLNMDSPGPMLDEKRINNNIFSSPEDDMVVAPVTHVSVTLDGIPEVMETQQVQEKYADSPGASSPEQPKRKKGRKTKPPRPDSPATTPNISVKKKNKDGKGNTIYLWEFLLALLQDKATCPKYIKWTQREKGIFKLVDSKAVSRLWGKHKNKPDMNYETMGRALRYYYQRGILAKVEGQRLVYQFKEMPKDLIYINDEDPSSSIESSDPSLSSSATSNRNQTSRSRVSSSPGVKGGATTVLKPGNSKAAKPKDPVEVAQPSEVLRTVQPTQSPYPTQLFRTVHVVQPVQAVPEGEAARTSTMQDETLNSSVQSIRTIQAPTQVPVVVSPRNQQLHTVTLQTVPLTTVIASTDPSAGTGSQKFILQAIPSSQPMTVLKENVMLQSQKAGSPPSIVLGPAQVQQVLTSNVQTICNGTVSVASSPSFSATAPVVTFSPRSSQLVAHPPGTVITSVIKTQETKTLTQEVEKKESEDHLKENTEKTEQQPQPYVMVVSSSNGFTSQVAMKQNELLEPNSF

Sequence: AACAGC
- binding signal [1]: 1.1 fold enrichment (6-mer frequency, TF over GST control)
- binding signal [2]: 1.1 fold enrichment (6-mer frequency, TF over GST control)
- binding signal [3]: 1.17 fold enrichment (6-mer frequency, TF over GST control)
- binding signal [4]: 1.13 fold enrichment (6-mer frequency, TF over GST control)
- binding signal [5]: 1.12 fold enrichment (6-mer frequency, TF over GST control)
- binding signal [6]: 1.16 fold enrichment (6-mer frequency, TF over GST control)
- binding signal [7]: 1.11 fold enrichment (6-mer frequency, TF over GST control)
- binding signal [8]: 1.13 fold enrichment (6-mer frequency, TF over GST control)
- binding signal [9]: 1.17 fold enrichment (6-mer frequency, TF over GST control)
- binding signal [10]: 1.14 fold enrichment (6-mer frequency, TF over GST control)
- binding signal [11]: 1.09 fold enrichment (6-mer frequency, TF over GST control)
- binding signal [12]: 1 fold enrichment (6-mer frequency, TF over GST control)
- binding signal [13]: 1.05 fold enrichment (6-mer frequency, TF over GST control)
- binding signal [14]: 1.15 fold enrichment (6-mer frequency, TF over GST control)
- binding signal [15]: 1.2 fold enrichment (6-mer frequency, TF over GST control)
- binding signal [16]: 1.12 fold enrichment (6-mer frequency, TF over GST control)
- binding signal [17]: 1.1 fold enrichment (6-mer frequency, TF over GST control)
- binding signal [18]: 1.11 fold enrichment (6-mer frequency, TF over GST control)
